# An excerpt weighted towards active compounds, which were near 11% of everything screened.
# HEK cytotox: HEK 293 cell cytotoxicity; HEK 293 viability, ATP luminescence (CellTiter-Glo), 48-72 h; Potency, µM (top dose mostly 115 µM), inactives show at the top dose activity change, negative = cytotoxicity, most hits filed as inhibitors; hit rate 6.6% among 94,000; AID 1345083; active means well fitted curve in the direction sought with a large enough effect; inconclusive means small, poorly fitted or top-dose-only effect, or another doubt; inactive means no such curve, though single readings can be large; an effect the other way counts as inactive or inconclusive; further: on the % scale 0 is the no-effect control and ±100 the full control effect; nearly all actives have a fitted effect of over 60% in size
#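 250 HEK 293 cells/well; compound by pintool; incubated 48 or 72 hr at 37 degree Celsius; CellTiter-Glo added, 10 min RT, luminescence imaged.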
# hNpr1 antagonist: antagonists of human natriuretic peptide receptor Npr1 | P16066 | HEK293 hNpr1 GloSensor cGMP, ANP-stimulated luminescence | Potency, µM (highest dose often 46.3 µM), inactives show at the highest dose activity change, negative = inhibition, usual class: inhibitors | hit rate 1.6% among 76,000 | AID 1347048; further: on the % scale 0 is the no-effect control and ±100 the full control effect; nearly all actives have a fitted effect of over 60% in size
#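 Compound pre-incubated 30 min at room temperature on GloSensor-loaded HEK293 cells stably carrying hNpr1 and the pGS-40F cGMP biosensor. Stimulation uses hNppA at 0.1 nM final; luminescence is taken at baseline and 20 min post-agonist.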
# 3T3 cytotox: kills NIH 3T3 cells. Potency, µM (doses to about 96.7 µM), for inactives: at the highest dose activity change, negative = cytotoxicity, actives largely listed as inhibitors. NIH 3T3 viability, CellTiter-Glo ATP luminescence, 48-72 h. AID 1345082. hit rate 4.3% among 94,000; active means well fitted curve in the direction sought with a large enough effect; inconclusive means small, poorly fitted or top-dose-only effect, or another doubt; inactive means no such curve, though single readings can be large; an effect the other way counts as inactive or inconclusive; further: on the % scale 0 is the no-effect control and ±100 the full control effect; nearly all actives have a fitted effect of over 55% in size
#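 First NIH 3T3 cells are plated at 400 cells/well; next compound is pinned in; then plates incubate 48 or 72 hr at 37 °C; finally CellTiter-Glo is added and luminescence read after 10 min.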
# FLuc inh: blocks purified firefly luciferase enzyme activity. purified P. pyralis luciferase, luminescence, biochemical. Potency, µM (top dose mostly 115 µM), hits mostly inhibitors. hit rate 2.5% among 76,000; active means well fitted curve in the direction sought with a large enough effect; inconclusive means small, poorly fitted or top-dose-only effect, or another doubt; inactive means no such curve, though single readings can be large; an effect the other way counts as inactive or inconclusive; further: on the % scale 0 is the no-effect control and ±100 the full control effect; nearly all actives have a fitted effect of over 65% in size
# Target sequence (P08659 whole entry, looked up): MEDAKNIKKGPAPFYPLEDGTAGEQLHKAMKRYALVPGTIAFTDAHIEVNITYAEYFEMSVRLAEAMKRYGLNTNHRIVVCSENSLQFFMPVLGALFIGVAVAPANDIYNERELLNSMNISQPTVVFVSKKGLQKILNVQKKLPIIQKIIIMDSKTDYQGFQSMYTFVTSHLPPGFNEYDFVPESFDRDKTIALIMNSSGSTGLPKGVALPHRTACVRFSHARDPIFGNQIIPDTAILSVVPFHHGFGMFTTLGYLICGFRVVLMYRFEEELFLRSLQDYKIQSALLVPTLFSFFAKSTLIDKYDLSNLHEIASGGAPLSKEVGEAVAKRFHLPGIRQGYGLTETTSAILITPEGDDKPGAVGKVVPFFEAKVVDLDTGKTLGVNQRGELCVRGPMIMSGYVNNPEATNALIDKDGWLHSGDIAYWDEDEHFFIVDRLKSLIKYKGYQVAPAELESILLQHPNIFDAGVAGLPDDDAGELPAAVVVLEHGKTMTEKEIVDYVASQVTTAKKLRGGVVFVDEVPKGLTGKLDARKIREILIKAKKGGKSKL
#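 Purified P. pyralis luciferase (10nM final) in 50mM Tris acetate pH 7.5, 10mM Mg acetate, 0.01% Tween-20, 0.05% BSA with 10uM D-luciferin and 10uM ATP. Compounds titrated qHTS. Luminescence imaged on CCD.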
# Npr1 antag conf: hNpr1 antagonism, confirmation assay. shares compounds with hNpr1 antagonist. HEK293 hNpr1 cGMP GloSensor luminescence, ANP-stimulated. Potency, µM (series often up to 57.6 µM), inactives show top-dose activity change, negative = inhibition, hits mostly inhibitors. hit rate 76% among 1,400. AID 1347044; further: nearly all actives have a fitted effect of over 70% in size
# Npr2 selectivity: selectivity test of Npr1 antagonists against human Npr2 | Potency, µM (titrated, usually from 57.6 µM), for inactives: at the top dose activity change, negative = inhibition, hits mostly inhibitors | shares compounds with hNpr1 antagonist | HEK293 hNpr2 GloSensor cGMP luminescence, CNP-stimulated | hit rate 67% among 1,400 | AID 1347046; further: nearly all actives have a fitted effect of over 70% in size
# FLuc counter: counter-screen for Npr1 antagonists: firefly luciferase inhibitors | purified FLuc enzyme, luminescence, Km substrate | shares compounds with hNpr1 antagonist | hit rate 0.7% among 1,400 | Potency, µM (series often up to 57.6 µM), for the others: at the top dose activity change, negative = inhibition, hits mostly inhibitors; active means well fitted curve in the direction sought with a large enough effect; inconclusive means small, poorly fitted or top-dose-only effect, or another doubt; inactive means no such curve, though single readings can be large; an effect the other way counts as inactive or inconclusive; further: 0% is about no effect
# GloSensor ctrl: control cell line activity, Npr1 antagonist counter-screen; shares compounds with hNpr1 antagonist; HEK293 GloSensor cGMP, SNP-stimulated, luminescence; Potency, µM (doses to about 57.6 µM), for inactives: at the highest dose activity change, negative = inhibition, actives largely listed as inhibitors; hit rate 69% among 1,400; AID 1347051; further: on the % scale 0 is the no-effect control and ±100 the full control effect; nearly all actives have a fitted effect of over 70% in size
# Starred values were filed as active, the others as inactive; i = inactive; ? = inconclusive; nt = no result shown; [ ] = dose if it differs, or a comment. Unless noted, the call rests on the fitted dose curve. Potency means the concentration at half of the fitted maximal effect.
SMILES,HEK cytotox,hNpr1 antagonist,3T3 cytotox,FLuc inh,Npr1 antag conf,Npr2 selectivity,FLuc counter,GloSensor ctrl
CC(=O)NC[C@@H]1C=C(C)[C@H](Cc2nc3ccccc3[nH]2)C[C@H]1C(C)C,?,-21%[70.6 µM],?,i,nt,nt,nt,nt
O=C(Nc1ccc(Oc2ccccc2)cc1)O[C@@H]1CO[C@H]2[C@@H]1OC[C@@H]2NC(=S)Nc1cccc2ccccc12,?,10µM*,?,i,5.4µM*,6.9µM*,-12%,6.1µM*
CN(Cc1cccnc1)c1ccc2ncc(Nc3ccc(C(F)(F)F)cc3)n2n1,45µM*,25µM*,?,i,22µM*,31µM*,2%[86.2 µM],22µM*
Cc1ccc(NC(=O)N2CCC3(CC2)CC(Cc2nc(-c4ccccc4)no2)CCO3)cc1C (stereo unspecified),?,10µM*,?,i,12µM*,15µM*,-6%,12µM*
O=C(NCc1cccs1)c1nc(-c2ccc(F)cc2)c2cnccn12,?,-5%[70.6 µM],?,i,nt,nt,nt,nt
CC1CCCN(c2ncnc3c2CN(C2CCCNCC2)C(=O)CN3C)C1 (stereo unspecified),-4%,nt,i,nt,nt,nt,nt,nt
O=C(Nc1ccc(Cl)cc1)c1nc2c(o1)CCN(Cc1cccc(F)c1)CC2,?,7.9µM*,?,i,11µM*,16µM*,-23%[86.2 µM],11µM*
COc1cccc(NCc2nnc(C(=O)N3CCC[C@@H]3C(c3ccccc3)c3ccccc3)n2-c2cccnc2)c1,?,-7%,?,i,nt,nt,nt,nt
OCC1(CCOc2ccccc2)CCCN(c2ncnc3sccc23)C1 (stereo unspecified),?,1.8µM*,?,i,2.7µM*,3.9µM*,0%,2.2µM*
O=C(Nc1cccnc1)c1nc2c(o1)CCN(Cc1ccc(F)cc1F)CC2,?,32µM*,?,i,40µM*,40µM*,-24%[86.2 µM],35µM*
O=C(Cc1ccccc1Cl)Nc1ccc(-c2nnc3n2CCCC3)cc1,-2%,8%,-4%,i,nt,nt,nt,nt
COc1cc(F)ccc1-c1ccc2c(n1)c(=O)ncn2CC1CC1,-14%[172 µM],7%[70.6 µM],?,i,nt,nt,nt,nt
CC(C(=O)NC1CC1)N1C(=O)COc2ccc(C(=O)COc3cccc(Cl)c3)cc21 (stereo unspecified),?,-16%,?,i,nt,nt,nt,nt
COc1cc(NC(=O)Cn2c(N3CCC(C)CC3)nc(C)cc2=O)cc(OC)c1,?,6.3µM*,?,i,9.7µM*,12µM*,3%,6.9µM*
COc1ccc(-c2ccnc(N[C@H]3CO[C@H]4[C@@H]3OC[C@H]4OC(=O)Nc3cccc(C(C)=O)c3)n2)cc1,?,11µM*,?,i,19µM*,22µM*,-20%,17µM*
CNS(=O)(=O)CCNc1nc(-c2ccccn2)nc2c1c(C)nn2C,3%,9%,-1%,i,nt,nt,nt,nt
COc1ccc(C(=O)N2CCCC2c2nc(CCOc3cccc(C)c3)no2)cn1 (stereo unspecified),?,-1%,-23%,i,nt,nt,nt,nt
O=C(c1ccc(F)c(F)c1)N1CCC(n2cc(-c3nc(-c4ccccc4)no3)nn2)CC1,?,11µM*,?,i,24µM*,24µM*,-22%,22µM*
COc1cccc(NC(=O)c2ccc(CN3C(=O)NC4(CCOCC4)C3=O)cc2)c1,?,-3%,3%,?,nt,nt,nt,nt
COc1cccc(CN2CCC(Oc3ccccc3-c3nc(-c4ccncc4)no3)C2)c1 (stereo unspecified),?,?,25µM*,i,?,?,?,0%
COc1ccc(C2Cn3nnc(C(=O)N4CCN(C(=O)Cc5ccccc5Cl)CC4)c3CO2)cc1 (stereo unspecified),?,?,0%,i,12µM*,15µM*,1%,11µM*
CC(C)c1ccc(-n2cc(CN3CCCC4(C3)CN(C)C(=O)O4)cn2)cc1 (stereo unspecified),?,-24%,?,?,nt,nt,nt,nt
CCOC(=O)[C@H]1C[C@]2(CCCCN(CCOC)C2=O)N(C(=O)COc2ccccc2)[C@H]1c1ccco1,?,nt,-25%,nt,nt,nt,nt,nt
Cc1cc(=O)n(CC(=O)Nc2cccc(Cl)c2)c(N2CCc3ccccc3C2)n1,?,20µM*,14µM*,i,-30%,-23%,1%,?
COCc1nc(-c2ccc(OC3CN(C(=O)NCc4ccccc4)C3)cc2)no1,?,?,-28%,i,nt,nt,nt,nt
SMILES,HEK cytotox,hNpr1 antagonist,3T3 cytotox,FLuc inh,Npr1 antag conf,Npr2 selectivity,FLuc counter,GloSensor ctrl
O=C(NC1CCCCC1)O[C@@H]1CO[C@H]2[C@@H]1OC[C@@H]2Nc1nccc(-c2cccs2)n1,?,10µM*,112µM*,i,5µM*,7.9µM*,4%[86.2 µM],7µM*
O=C(C1CCCN1C(=O)c1cccc(Cl)c1)N1CCC(N2Cc3ccccc3C2=O)CC1 (stereo unspecified),?,nt,-20%,nt,nt,nt,nt,nt
C[S+](=O)([O-])NC1CCCN(Cc2ccc(-c3cncnc3)cc2)C1 (stereo unspecified),?,nt,-27%,nt,nt,nt,nt,nt
Cc1noc(C)c1CN1CCc2nc(C(=O)Nc3cccc(C(F)(F)F)c3)oc2CC1,?,32µM*,?,i,28µM*,31µM*,-11%[86.2 µM],20µM*
CCN1c2cc(C(=O)Nc3cc(OC)cc(OC)c3)ccc2C(=O)N2CCCCC21 (stereo unspecified),?,-7%,-22%,i,nt,nt,nt,nt
c1ccc(CNC[C@H]2Cn3c(-c4ccccc4)cnc3CO2)cc1,?,-13%[70.6 µM],-35%[174 µM],i,nt,nt,nt,nt
O=C1[C@@H]2C[C@@H](CN2Cc2ccc(C(F)(F)F)cc2)Oc2ccccc2N1Cc1cccnc1,35µM*,-28%,?,i,?,-18%,-9%,-1%
Cn1cc(CC(=O)N2CCCc3ncc(C(=O)Nc4cccc(Cl)c4)cc32)c2ccccc21,?,-24%,?,i,-30%,-28%,-1%,-23%
COc1ccc2[nH]c3c(c2c1)CCN(C)C31CCN(C(=O)COc2ccc(F)cc2)CC1,?,-16%,?,i,nt,nt,nt,nt
C=CCN(C)C(=O)C[C@@H]1c2nc(NC(=O)c3c(F)cccc3F)sc2C[C@@H]2[C@](C)(CO)[C@H](O)CC[C@]21C,i,4%,i,i,nt,nt,nt,nt
C=CCN1CCN(C(=O)CCC[C@H]2NC[C@@H]3C[C@H]2CN(Cc2ccccc2)C3)CC1,-8%,0%,i,i,nt,nt,nt,nt
O=S(=O)(N[C@H]1CO[C@H]2[C@@H]1OC[C@@H]2Nc1nccc(-c2cccs2)n1)c1cccs1,28µM*,10µM*,?,i,22µM*,19µM*,0%,15µM*
